The supplement of paper PMC6135742
Counter-ions that a name gives are not always drawn. ± gives the standard deviation of the averaged measurements. Over roughly 2,600 compounds, “MBP+ mature oligodendrocyte number relative to DMSO vehicle control” has its median near -0.34; the highest 2% begin near 13. The sample as a whole holds a higher share of the highest values than the screen did.

test system: jimpy (Plp1 jimpy) mouse iPSC-derived oligodendrocyte progenitor cells; experiment: MBP+ mature oligodendrocyte number relative to DMSO vehicle control (SDs above negative control mean); higher = more surviving jimpy oligodendrocytes (rescue); details: 10 µM; 3 days
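Further: 10 µM single dose with 3-day oligodendrocyte differentiation.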

Row | Compound | MBP+ mature oligodendrocyte number
1 | COCCCOc1ccnc(C[S+]([O-])c2nc3ccccc3[nH]2)c1C (stereo unspecified) [Rabeprazole sodium] | 1.61
2 | Cc1c(OCC(F)(F)F)ccnc1C[S+]([O-])c1nc2ccccc2[nH]1 (stereo unspecified) [Lansoprazole] | 7.5 ± 4.5
3 | Cc1c(OCC(F)(F)F)ccnc1C[S@@+]([O-])c1nc2ccccc2[nH]1 [Dexlansoprazole] | 17.2
4 | O=C(NCCCNc1nc(Nc2cccc(NC(=O)N3CCCC3)c2)ncc1I)c1cccs1 | -6.61
5 | NCCCCC(=O)O [5-Aminovaleric acid hydrochloride] | -1.14
6 | O=C(/C=C/c1ccccc1)NC(NC(=S)Nc1cccc2cccnc12)C(Cl)(Cl)Cl (stereo unspecified) [Salubrinal] | 19
7 | O=C(C=Cc1ccccc1)NC(NC(=S)Nc1ccc(Cl)cc1)C(Cl)(Cl)Cl (stereo unspecified) | -0.386
8 | O=C(Nc1cccc2cccnc12)c1ccc(N2C(=O)[C@@H]3[C@H](C2=O)[C@@H]2C=C[C@H]3C2)cc1 [IWR-1-endo] | -3.56
9 | N=C(N)Nc1ccc(C(=O)Oc2ccc3cc(C(=N)N)ccc3c2)cc1 [Nafamostat Mesylate] | -3.03
10 | NC1CONC1=O (racemic) [DL-Cycloserine] | 0.353
11 | O=C(Nc1cccnc1)N1CCC(Cc2cccc(Oc3ccc(C(F)(F)F)cn3)c2)CC1 [PF 3845 hydrate] | 10.1
12 | Cn1ccc2cc3c(cc21)CCN3C(=O)Nc1cccnc1 | 0.574
13 | O=C(Nc1ccccc1Br)N[C@@H]1CCN(c2ccc(C(F)(F)F)cn2)C1 | 1.22
14 | O=C(Nc1cccnc1)N1CCC(Cc2cccc(Oc3ccc(C(F)(F)F)cn3)c2)CC1 | 19.5
15 | Nc1nccc(Oc2ccc(NC(=O)c3c[nH]cc(-c4ccc(F)cc4)c3=O)cc2F)c1Cl | 7.17
16 | C[C@@H](O[C@H]1OCCN(Cc2nn(P(=O)(O)O)c(=O)[nH]2)[C@H]1c1ccc(F)cc1)c1cc(C(F)(F)F)cc(C(F)(F)F)c1 [Fosaprepitant dimeglumine salt] | -2.44
17 | CN1CC(=O)N=C1NC(=O)Nc1cccc(Cl)c1 [Fenobam] | -0.794
18 | Nc1nc2c(c(=O)[nH]1)C[C@@H](CCc1ccc(C(=O)N[C@@H](CCC(=O)O)C(=O)O)cc1)CN2 [Lometrexol hydrate] | 0.225
19 | CCn1cc(-c2ccnc3[nH]c(-c4cccc(CN(C)C)c4)cc23)c(-c2ccc(NC(=O)N(C)C)cc2)n1 | -5.93
20 | CN(C)C(=O)c1ccc(S(=O)(=O)c2ccc(NC(=O)[C@@](C)(O)C(F)(F)F)c(Cl)c2)cc1 | 19.5
21 | C[C@H](Oc1cc(-c2cnn(C3CCNCC3)c2)cnc1N)c1c(Cl)ccc(F)c1Cl [(S)-crizotinib] | -4.58
22 | Cc1ccc(Nc2c(F)cccc2Cl)c(CC(=O)O)c1 [Lumiracoxib] | 0.263
23 | COC(=O)[C@H](c1ccccc1Cl)N1CCc2sccc2C1 [Clopidogrel] | 1.42
24 | CN1CCC(=C2c3ccccc3CCc3sccc32)CC1 [Pizotifen Malate] | -6.09
25 | Clc1ccccc1CN1CCc2sccc2C1 [Ticlopidine HCl] | 18.4
26 | COC(=O)C1=C(C)NC(C)=C(C(=O)OC)C1c1cccc(NC(=O)NCCCN2CCC(c3cccc(OC)c3)CC2)c1 | < -3.85

Row | Compound | MBP+ mature oligodendrocyte number
27 | CCc1nc(N)nc(N)c1-c1ccc(Cl)cc1 [Pyrimethamine] | 49
28 | C[n+]1cccc(C(N)=O)c1 [1-Methylnicotinamide chloride] | -0.176
29 | N#CC[C@H](C1CCCC1)n1cc(-c2ncnc3[nH]ccc23)cn1 | 2.47
30 | c1ccc(-c2[nH]ncc2-c2ccnc3ccccc23)nc1 | -2.12
31 | CCN(CC)CC#CCOC(=O)C(O)(c1ccccc1)C1CCCCC1 (stereo unspecified) [Oxybutynin Chloride] | 13.5
32 | CCCC(C(=O)OCCN(CC)CC)(c1ccccc1)c1ccccc1 [SKF-525A hydrochloride] | -3.42
33 | CCN(CC)CCOC(=O)C(c1ccccc1)c1ccccc1 [Adiphenine HCl] | 0.0731
34 | CCN(CC)CC#CCOC(=O)C(O)(c1ccccc1)C1CCCCC1 (stereo unspecified) [Oxybutynin chloride] | 29.7
35 | Cc1cc2nc(NCCCO)n(CC(=O)c3cc(C(C)(C)C)c(O)c(C(C)(C)C)c3)c2cc1C | -4
36 | CC[C@H](NC(=O)[C@H](C)NC)C(=O)N1C[C@@H](O)C[C@H]1Cc1c(-c2[nH]c3cc(F)ccc3c2C[C@@H]2C[C@H](O)CN2C(=O)[C@H](CC)NC(=O)[C@H](C)NC)[nH]c2cc(F)ccc12 [Birinapant] | -5.76
37 | NCCCCCNCC12CC3CC(CC(C3)C1)C2 [IEM 1754 dihydrobroMide] | -4.82
38 | O=C1NCC2(CCN(CCc3ccccc3)CC2)O1 [Fenspiride HCl] | 21.6
39 | O=C1NCN(c2ccccc2)C12CCN(CCCC(c1ccc(F)cc1)c1ccc(F)cc1)CC2 [Fluspirilene] | -4.41
40 | O=C1NCC2(CCN(CCc3ccccc3)CC2)O1 [Fenspiride hydrochloride] | 10.5
41 | O=C(O)P(=O)(O)O [Foscarnet Sodium] | -1.56
42 | CC(=O)OC[C@H]1O[C@@H]([S-])[C@H](OC(C)=O)[C@@H](OC(C)=O)[C@@H]1OC(C)=O.CCP(CC)CC.[Au+] [Auranofin] | < -3.85
43 | C[C@]12C=CC(=O)C=C1CC[C@@H]1[C@@H]2[C@@H](O)C[C@@]2(C)[C@H]1CC[C@]2(O)C(=O)CO [Prednisolone] | 7.54
44 | CC1(C)O[C@@H]2C[C@H]3[C@@H]4CCC5=CC(=O)C=C[C@]5(C)[C@H]4[C@@H](O)C[C@]3(C)[C@]2(C(=O)CO)O1 [Desonide] | 9.44
45 | CCCC1O[C@@H]2C[C@H]3[C@@H]4CCC5=CC(=O)C=C[C@]5(C)[C@H]4[C@@H](O)C[C@]3(C)[C@]2(C(=O)CO)O1 (stereo partly specified) [Budesonide] | 13.4 ± 10
46 | Nc1ccccc1NC(=O)c1ccc(CNc2nccc(-c3cccnc3)n2)cc1 [Mocetinostat (MGCD0103)] | < -6.7
47 | CC(O)C(O)[C@H]1CNc2nc(N)[nH]c(=O)c2N1 (stereo partly drawn) [(6R)-5,6,7,8-Tetrahydro-L-biopterin hydrochloride] | -1.5
48 | CCCn1c(=O)c2c(ncn2C)n(CCC)c1=O [1,3-Dipropyl-7-methylxanthine] | 0.502
49 | CO/N=C(\C(=O)N[C@@H]1C(=O)N2C(C(=O)O)=C(Cn3ccc(=N)n3CCO)CS[C@H]12)c1csc(N)n1 [Cefoselis Sulfate] | 0.982
50 | CC(C)[C@H](NC(=O)c1ccc2ccccc2n1)C(=O)N[C@@H](CC(=O)O)C(=O)COc1c(F)cccc1F | 24.8
51 | CC(C)C[C@H](NC(=O)[C@@H](NC(=O)c1cccc(-c2ccccc2)n1)[C@@H](C)O)B(O)O | < -6.7
52 | C[C@H](NC(=O)C(=O)Nc1ccccc1C(C)(C)C)C(=O)N[C@@H](CC(=O)O)C(=O)COc1c(F)c(F)cc(F)c1F [Emricasan] | 10.3

Row | Compound | MBP+ mature oligodendrocyte number
53 | NC[C@@H]1O[C@H](c2ccccc2)Cc2c1ccc(O)c2O | -0.675
54 | NC(N)=NC(N)=Nc1ccccc1 [1-Phenylbiguanide] | 0.289
55 | CC[C@H](/C=C/[C@@H](C)[C@H]1CC[C@H]2[C@@H]3CC=C4C[C@@H](O)CC[C@]4(C)[C@H]3CC[C@]12C)C(C)C [Stigmasterol] | -1.84
56 | C[C@]12CC[C@H](O)CC1=CC[C@@H]1[C@@H]2CC[C@]2(C)C(n3cnc4ccccc43)=CC[C@@H]12 [Galeterone] | 16.8
57 | CC(=O)[C@H]1CC[C@H]2[C@@H]3CC=C4C[C@@H](O)CC[C@]4(C)[C@H]3CC[C@]12C [Pregnenolone] | -3.89
58 | CC(C)C[C@H](NP(=O)(O)O[C@H]1O[C@H](C)[C@@H](O)[C@H](O)[C@@H]1O)C(=O)N[C@@H](Cc1c[nH]c2ccccc12)C(=O)O [Phosphoramidon disodium] | -0.211
59 | CN(N=O)C(=O)NC1C(O)OC(CO)C(O)C1O (stereo unspecified) [Streptozotocin (STZ)] | 0.109
60 | CN(C)C1CCN(C(=O)c2ccc(NC(=O)Nc3ccc(-c4nc(N5CCOCC5)nc(N5CCOCC5)n4)cc3)cc2)CC1 | < -6.01
61 | CC(C)(N)c1ncc(-c2ccc(OC(F)(F)F)cc2)[nH]1 | -1.43
62 | O=C(NC(NC(=S)Nc1ccc(F)c([N+](=O)[O-])c1)C(Cl)(Cl)Cl)C(c1ccccc1)c1ccccc1 (stereo unspecified) | -5.76
63 | CCN(CC)Cc1ccc(C(=O)N(CCc2ccccc2OC)[C@@H]2CCNC2)cc1 | -3.89
64 | CCCC(CCC)C(=O)O[C@H]1C[C@H]2CC[C@@H](C1)[N+]2(C)C [Anisotropine methyl bromide] | 32.5
65 | CC(C)[N+]1(C)[C@@H]2CC[C@H]1C[C@@H](OC(=O)C(CO)c1ccccc1)C2 (stereo partly specified) [Ipratropium bromide] | -0.439
66 | CCCC(CCC)C(=O)O [Divalproex Sodium] | 2.05
67 | CCCC(CCC)C(=O)O [Valproic acid sodium salt (Sodium valproate)] | 0.72
68 | CCCC(CCC)C(=O)O [Valproic acid sodium] | 0.147
69 | CC(C)[N+]1(C)[C@@H]2CC[C@H]1C[C@@H](OC(=O)C(CO)c1ccccc1)C2 (stereo partly specified) [Ipratropium Bromide] | 0.883
70 | Nc1cc(C(F)(F)F)c(-c2cc(N3CCOCC3)nc(N3CCOCC3)n2)cn1 [BKM120 (NVP-BKM120, Buparlisib)] | -4.7
71 | Clc1ccc(N2CCN(Cc3cc4ccccn4n3)CC2)cc1 | 0.61
72 | CCCCS(=N)(=O)CCC(N)C(=O)O (racemic) [DL-Buthionine-[S,R]-sulfoximine] | -0.472
73 | COc1ccc(CCN(C)CCCC(C#N)(c2ccc(OC)c(OC)c2)C(C)C)cc1OC (racemic) [(±)-Verapamil hydrochloride] | -2.6
74 | CC(C(=O)O)c1ccc(-c2ccccc2)c(F)c1 (stereo unspecified) [Flurbiprofen] | -0.0169
75 | C/C(O)=C(\C#N)C(=O)Nc1ccc(C(F)(F)F)cc1 [Teriflunomide] | 0.913
76 | CC(C)C[C@H](C(=O)O)c1cc(-c2ccc(C(F)(F)F)cc2)cc(-c2ccc(C(F)(F)F)cc2)c1 | 25.5
